High-throughput results from PubChem BioAssay.
Rows were chosen to be rich in hits. Some 8.2% of all compounds tested hit in one or more screens of this group.
KB-V1 MDR tox – KB-V1 MDR subline cytotoxicity; KB-V1 MDR cells viability, CellTiter-Glo, 72 h; Potency, µM (highest dose often 46.1 µM), actives largely listed as cytotoxic; 400,000 compounds, 3.4% hits; note: % is set by controls: 0 for no effect and ±100 for the full control effect; nearly all actives have a fitted effect of over 60% in size
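Cytotoxicity toward P-gp-expressing KB-V1 cells was determined as loss of CellTiter-Glo luminescence after 72 h at 37 degrees C. Compounds were tested in quantitative HTS format across a concentration range, with curves fitted to normalized data.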
MCF10A rereplic – inducers of DNA re-replication in MCF 10A breast cells. MCF 10A DNA re-replication, Hoechst nuclear intensity, 48 h. Potency, µM (highest dose often 46.1 µM), without a hit: top-dose activity, positive = re-replication, actives largely listed as activators. 350,000 compounds, 2.9% hits; note: % of control where 0% means no effect; nearly all actives have a fitted effect of over 50% in size
SW480 rereplic – induces DNA re-replication in SW480 colon adenocarcinoma cells | Potency, µM (titrated, usually from 46.1 µM), without a hit: at the top dose re-replication activation, usual class: activators | 340,000 compounds, 1.8% hits | SW480 DNA re-replication, Hoechst DNA content imaging, 48 h; note: % of control where 0% means no effect; nearly all actives have a fitted effect of over 55% in size
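Hoechst fluorescence of nuclei (405 nm excitation, 500-530 nm emission) measured by plate-scanning imager after 48 hr compound exposure at 37 C; re-replication scored as increased number of nuclei with elevated intensity.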
KB-3-1 tox – KB-3-1 parental cell cytotoxicity | 400,000 compounds, 1.4% hits | KB-3-1 viability, CellTiter-Glo ATP luminescence, 72 h | Potency, µM (doses to about 46.1 µM), most hits filed as cytotoxic; note: % is set by controls: 0 for no effect and ±100 for the full control effect; nearly all actives have a fitted effect of over 60% in size
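Parental KB-3-1 adenocarcinoma cells in phenol-red-free DMEM with 10% FBS were pin-treated with compounds at several concentrations, incubated 72 h at 37 °C, and viability read by CellTiter-Glo luminescence; concentration-effect curves were fitted after normalization.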
ELG1 DNA repair – inhibitors of ELG1-dependent DNA repair in HEK293T cells. HEK293T ELG1-luciferase reporter, luminescence, 16 h; DNA damage induced by 5-fluorouridine. Potency, µM (series often up to 46.1 µM), without a hit: at the highest dose activity change, negative = inhibition, actives largely listed as inhibitors. 330,000 compounds, 2.3% hits. AID 504467; note: % is set by controls: 0 for no effect and ±100 for the full control effect; nearly all actives have a fitted effect of over 55% in size
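DMSO vehicle served as the neutral condition. Each well held 2,000 cells given 5-fluorouridine plus compound; after 16 hr at 37 °C/5% CO2, ONE-Glo was added and luciferase measured 30 min later.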
Numbers without * were called inactive; i = inactive; ? = inconclusive; · = no result given; [ ] = another dose, or the depositor's remark. Calls come from the whole dose curve; as a rule, active = well fitted curve in the direction sought with a large enough effect; inconclusive = small, poorly fitted or top-dose-only effect, or another doubt; inactive = no such curve, though single readings can be large; an effect the other way counts as inactive or inconclusive. Potency is the fitted concentration of half-maximal effect.

SMILES | KB-V1 MDR tox | MCF10A rereplic | SW480 rereplic | KB-3-1 tox | ELG1 DNA repair
CCN1CCN(c2cc3c(cc2F)c(=O)c(S(=O)(=O)c2ccc(OC)cc2)cn3CC)CC1 | i | · | · | i | ·
Cc1ccnc(NC(=O)c2ccccc2[N+](=O)[O-])c1 | ? | 9% | -1% | i | ?
O=S(=O)(NC1CCCCC1)c1ccc(Cl)s1 | ? | 21µM* | ? | i | 10%
CCOCc1c(C(=O)NC2=Nc3ccccc3NC(CC)=C2C(=O)OCC)oc2ccccc12 | ? | 10µM* | 21µM* | ? | 8.2µM*
CC1CC(C)CN(C(=O)COC(=O)c2ccc3c(c2)OCO3)C1 (centres undefined) | i | 2% | -2% | i | ?
CCn1c(=N)c(C(=O)NC2CCCCC2)cc2c(=O)n3cc(C)ccc3nc21 | i | · | · | i | ·
CCOC(=O)C1=CCN(S(=O)(=O)c2ccccc2C)C1c1ccc(C)cc1 (centres undefined) | i | · | · | i | ·
O=C1C(Cl)=C(N2CCOCC2)C(=O)N1CCc1ccccc1 | 15µM* | 13% | -10% | i | ?
C=C(C)COc1ccc(-c2[nH]ncc2-c2ccc(OC)c(OC)c2)c(O)c1 | 1.3µM* | 5.2µM* | 2.9µM* | 1.6µM* | 21µM*
COc1ccc(-n2nc(C(=O)NCC(=O)NCCCN3CC(C)CC(C)C3)c3ccccc3c2=O)cc1Cl (centres undefined) | ? | 18% | ? | i | 8%
O=C(N/N=C(\Cc1ncc[nH]1)c1ccccc1)c1ccncc1 | i | ? | ? | ? | ?
COc1ccc(S(=O)(=O)c2c(C)c(NS(=O)(=O)c3ccccc3)cc(C)c2O)cc1 | ? | ? | 7% | i | ?
O=C(NC1CCCC1)C(c1ccc(F)cc1)N1CCC(O)(c2ccc(Cl)cc2)CC1 (centres undefined) | ? | · | · | i | ·
COc1cccc(/C=C/c2nc(C#N)c(N3CCN(C)CC3)o2)c1 | i | · | · | i | ·
O=C1c2ccccc2-n2c1nc1ccccc1c2=O | ? | 8% | 1.2µM* | ? | ?
Clc1ccc(-c2cn3nc4c(nc3n2)CCCC4)cc1 | i | ? | ? | i | ?
Cc1ccc(S(=O)(=O)N2CCN(c3ncnc4sccc34)CC2)cc1C | 5.2µM* | ? | 8% | ? | ?
Cc1nc2ccccc2n1/N=C/c1ccc([N+](=O)[O-])s1 | 12µM* | 18µM* | ? | ? | ?
COc1cc(OC)c(C(=O)OCC(=O)NC23CC4CC(CC(C4)C2)C3)cc1OC | 8.2µM* | 17% | -5% | i | -3%
COc1ccc(COc2cc(-c3cccc(OC)c3)nc3ccc(N)cc23)cc1 | 5.8µM* | 0.73µM* | 1.5µM* | ? | -13%
CCOC(=O)COc1cc(-n2c(=S)[nH]c3cc(OC)c(OC)cc3c2=O)c(Cl)cc1Cl | i | 23µM* | -5% | i | -16%
CN(C)c1ccc(/C=C/c2cc(N(C)C)nc3ccccc23)cc1 | 1.8µM* | · | · | 0.58µM* | ·
NC(=O)C(=O)N/N=C/c1c2ccccc2cc2ccccc12 | i | 23µM* | ? | i | -1%
CCc1c(C)sc(NC(=O)c2cc(-c3ccc(O)cc3)on2)c1C#N | i | 12µM* | 15µM* | i | -4%
CN(Cc1ccc(F)cc1)C(=O)c1cccc(S(=O)(=O)N2CCN(c3ccccc3)CC2)c1 | ? | 7% | 14% | ? | 18µM*
Cc1ccc(Cl)cc1Nc1nc2ccccc2c2nncn12 | i | · | · | i | ·
c1ccc2c(c1)ncn2-c1ncnc2sc3c(c12)CCCC3 | i | 3% | -1% | i | ?
